An excerpt weighted towards active compounds, which were near 7.9% of everything screened.
Lassa entry inh = Lassa virus entry inhibition; Lassa virus pseudotype entry inhibition, cell reporter; Potency, µM (highest dose often 37.9 µM), for the others: at the top dose activity change, negative = inhibition, hits mostly inhibitors; hit rate 1.2% among 300,000; AID 540256; calls by dose curve; tested in HEK293 cells; note: potency is the fitted concentration of half-maximal effect; nearly all actives have a fitted effect of over 50% in size
HCV inhibitor = inhibitors of hepatitis C virus infection; Huh7.5.1 HCVcc-Cre infection, luciferase reporter, 44 h; Potency, µM (highest dose often 41.8 µM), without a hit: at the top dose activity change, negative = inhibition, most hits filed as inhibitors; hit rate 3.4% among 340,000; AID 651820; active = well fitted inhibition curve with a large enough effect; inconclusive = small, poorly fitted or top-dose-only effect, or another doubt; inactive = no such curve, though single readings can be large or run the other way; note: potency is the fitted concentration of half-maximal effect
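HCVcc-Cre virus at an moi near 0.5 was added right after compound to cells cultured 4 h from seeding (1,000 cells/well). Luciferase activity was determined 44 h later, 15 min after substrate addition at RT.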
HCMV antiviral = human cytomegalovirus inhibition; HFF cells, HCMV-luciferase reporter, 72 h; hits give low values; hit rate 4.5% among 410,000; activity change, negative = inhibition, % at 57.5 µM; in the data active = activity change below about -60%; inconclusive = no clear call, values can overlap the other calls; inactive = above about -39%
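HFF cells seeded 16 h at 37C, treated with compounds, infected with luciferase-reporter HCMV at MOI 1 PFU/cell; luciferase read at 72 h post infection, normalized to buffer-only and Salinomycin controls.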
FMDV inh = foot and mouth disease virus antiviral activity; FMDV antiviral cell-based qHTS; Potency, µM (doses to about 57.9 µM), for the others: at the top dose activity change, negative = inhibition, actives largely listed as inhibitors; hit rate 1.2% among 410,000; AID 1159524; calls by dose curve; tested in HEK293T cells; note: read-out not given here; potency is the fitted concentration of half-maximal effect; nearly all actives have a fitted effect of over 45% in size
Marburg entry inh = Marburg virus entry inhibition; Marburg virus pseudotyped entry inhibition, cell reporter; Potency, µM (highest dose often 37.8 µM), for inactives: at the top dose activity change, negative = inhibition, most hits filed as inhibitors; hit rate 1.8% among 300,000; AID 540276; calls by dose curve; tested in HEK293 cells; note: potency is the fitted concentration of half-maximal effect
Active calls of the source: *; ? = inconclusive; . = not tested or not shown; ! = not confirmed by another sample; [ ] = another dose, or the depositor's remark. % is set by controls: 0 for no effect and ±100 for the full control effect.

SMILES | Lassa entry inh | HCV inhibitor | HCMV antiviral | FMDV inh | Marburg entry inh
C[C@@H]1CN(Cc2ccc3c(c2)CN(Cc2cccn2-c2ccccn2)CCO3)C[C@H](C)O1 | . | . | . | -8% | .
S=C1Cc2ccccc2N1 | . | ? | -83* | 32µM* | .
O=C(Nc1ccc2nc(SCC(=O)N3CCCC3)sc2c1)c1ccc(F)cc1 | -22%[46.1 µM] | . | 25 | -9% | -3%[46.1 µM]
COc1cc(/C=N/NC(=O)c2cccc([N+](=O)[O-])c2)ccc1O | . | 12% | -27 | 17% | .
Cc1ccc(S(=O)(=O)CCC(=O)c2cccc([N+](=O)[O-])c2)cc1 | ? | ? | -12 | 25µM* | ?
CCN1CCN(c2nc3c(C)cccn3c(=O)c2/C=C(\C#N)C(=O)NC)CC1 | ? | 7% | -72* | -8% | -7%
CC1(C)C(C=C(Cl)Cl)C1C(=O)Nc1ccc([N+](=O)[O-])cc1 (stereo not drawn) | ? | ? | -96* | ? | ?
COc1ccc(Nc2ncc3c(n2)CC(c2ccccc2)CC3=O)cc1 (stereo not drawn) | 0.92µM* | ? | -10 | -16% | 3%
COc1ccccc1NC(=S)N/N=C1\CC(C)(C)Oc2ccc(O)cc21 | . | 10µM* | ? | ? | .
CC(=O)Nc1ccc(S(=O)(=O)Nc2nccc(/C=C/c3ccc(Cl)cc3)n2)cc1 | ? | 6% | -73* | -21% | ?
Cc1csc(NC(=O)CSc2nccn2C)n1 | ? | 13% | -6 | 27% | ?
Cc1cccc(C)c1NC(=O)C(CCc1ccccc1)N(C(=O)c1ccc(F)cc1)c1ccccc1F (stereo not drawn) | . | . | -70* | . | .
CCc1ccc(CN(C)Cc2nc(-c3cccc(Cl)c3)no2)nc1 | -24% | 8% | -5 | 0% | -3%[46.1 µM]
COC1C(O)C(C)OC(OC2C(Oc3cccc4c(O)c5c(=O)oc6ccc(C)c7c(=O)oc(c34)c5c67)OC(C)C(O)C2O)C1O (stereo not drawn) | ? | ? | -97* | ? | ?
O=C(N/N=C/c1ccc(-c2cccc([N+](=O)[O-])c2)o1)c1ccc([N+](=O)[O-])cc1 | 1% | 10µM* | ? | ? | ?
Cn1ccc2c(OCC(=O)NCc3ccccc3Cl)cccc2c1=O | -10%[46.1 µM] | . | 5 | -18% | .
CCOC(=O)C1CCN(C(=O)c2c(C)oc3c2C(=O)c2ccccc2C3=O)CC1 | ? | -13% | -2 | 28µM* | -36%
COc1cccc(C(NC(C)=O)c2nc(-c3cccc4cccnc34)cs2)c1 (stereo not drawn) | . | . | 29 | -3% | .
CC1CCc2onc(C(=O)N3CCN(c4cccc(C(F)(F)F)c4)CC3)c2C1 (stereo not drawn) | -24%[46.1 µM] | . | ? | ? | .
COc1ccc(/C=N/NC(=O)c2[nH]c3ccc(Cl)cc3c2-c2ccccc2)c(C(=O)O)c1OC | 2% | 6% | -99* | 3% | -29%
COc1ccc(NC(=O)/C(=C\c2ccc(OC)c(OC)c2)NC(=O)c2ccco2)cc1 | . | -11% | -1 | -5% | .
O=C(CCN1C(=O)/C(=C/c2ccccc2Cl)SC1=S)NCCc1ccc(O)cc1 | . | ? | -101* | -5% | .
Cc1cnc(C)c(-c2cc(F)cc3c2OC(CNC(=O)C2CCOC2)C3)n1 (stereo not drawn) | . | . | . | -10% | .
COc1ccc(C=C2C=C(C(C)(C)C)C(=O)C(C(C)(C)C)=C2)cc1OC | 14%[46.1 µM] | ? | -99* | 22µM* | ?
Cc1nn(Cc2ccccc2)c(C)c1N | 17% | -4% | 26 | -23% | -6%
SMILES | Lassa entry inh | HCV inhibitor | HCMV antiviral | FMDV inh | Marburg entry inh
Brc1cccc(-c2nc3cccnc3nc2-c2cccc(Br)c2)c1 | . | 13% | 12 | 0% | .
CC(CCN1CCCc2nc(C)c(C)cc21)=NO[C@H](C)c1cn([C@H](CO)Cc2ccccc2)nn1 | . | . | . | . | -41%[14.2 µM]
CCCOc1ccc(C(=O)C(CN2CCOCC2)c2ccccc2)cc1 (stereo not drawn) | ? | ? | -104* | 14µM* | 16µM*
CCCN(CC(=O)Nc1ccccc1C)C(=O)CCl | ? | 7.1µM* | -99* | 13µM* | ?
CCOC(=O)Cn1nc(N2CCN(c3ccc(F)cc3)CC2)ccc1=O | 8%[46.1 µM] | . | -8 | 34% | 18%[46.1 µM]
COC(=O)[C@@]1(Cc2ccccc2)[C@@H]2C(=CC(=O)[C@H]2CC(=O)C(=O)N(C)C)CN1C(=O)c1ccccc1 | ? | ? | . | 14µM* | 21µM*
O=C(C1=C[C@H](c2csc3ccccc23)C[C@H](OCc2ccc(CO)cc2)O1)N1CCN(Cc2ccc3c(c2)OCO3)CC1 | . | 8.9µM* | -25 | ? | .
CC(=O)NCCNc1ccnc(-c2ccccc2C(F)(F)F)n1 | . | . | . | -5% | .
Cc1c2cnn(-c3ccccc3)c(=O)c2c(C)n1CC(=O)NCc1ccccc1 | -3%[46.1 µM] | . | -5 | -19% | -15%[46.1 µM]
CCOC(=O)N1CCC(NC(=O)CS(=O)(=O)Cc2nc(-c3cccc(OC)c3)oc2C)CC1 | 10% | ? | 45 | -25% | -1%

Bioassay records as filed in PubChem BioAssay.
